From the supplement of paper PMC12282887 come the findings set out here.

± gives the standard deviation of the averaged measurements.

In the assay the test system is E. coli BW25113 marRABp lux reporter. In words: promoter activity interaction Z-score (Lux/OD deviation from empty-vector control); higher = stronger promoter induction by the compound. On the procedure:
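E. coli BW25113 (wild type or ΔmarA/ΔsoxS/Δrob) carrying pTU175 luxCDABE promoter reporters was grown in LB in 384-well plates at 37°C with each of 94 compounds at 4 two-fold concentrations, in biological duplicates. Luminescence and OD600 were read every 30 min for 12 h and integrated as AUC over 8 h (0-8 h WT, 1-9 h mutants). Lux AUC was divided by OD AUC; the interaction score is the residual of a Huber robust fit of each promoter against the empty-vector control, then Z-transformed per promoter.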

As to `O=C(/C=C/C=C/c1ccc2c(c1)OCO2)N1CCCCC1` [Piperine], the “promoter activity interaction Z-score” value runs as follows: (17.8 µg/ml, genetic background: wild type) -0.274 ± 0.019; (17.8 µg/ml, genetic background: ΔmarA) -0.301 ± 0.051; (17.8 µg/ml, genetic background: Δrob) -0.434 ± 0.098; (17.8 µg/ml, genetic background: ΔsoxS) -0.317 ± 0.29; (35.7 µg/ml, genetic background: wild type) -0.476 ± 0.17; (35.7 µg/ml, genetic background: ΔmarA) -0.752 ± 0.41. Moreover, the “promoter activity interaction Z-score” value by setting is: (35.7 µg/ml, genetic background: Δrob) -0.43 ± 0.21; (35.7 µg/ml, genetic background: ΔsoxS) -0.378 ± 0.24; (71.3 µg/ml, genetic background: wild type) -0.335 ± 0.037; (71.3 µg/ml, genetic background: ΔmarA) -0.48 ± 0.25; (71.3 µg/ml, genetic background: Δrob) -0.399 ± 0.2; (71.3 µg/ml, genetic background: ΔsoxS) -0.463 ± 0.46. Besides, the “promoter activity interaction Z-score” value was -0.425 ± 0.28 (142.7 µg/ml, genetic background: wild type); -0.375 ± 0.13 (142.7 µg/ml, genetic background: ΔmarA); -0.33 ± 0.27 (142.7 µg/ml, genetic background: Δrob); -0.0869 ± 0.48 (142.7 µg/ml, genetic background: ΔsoxS).

As for `CC(=O)[C@H]1CC[C@H]2[C@@H]3CCC4=CC(=O)CC[C@]4(C)[C@H]3CC[C@]12C` [Progesterone], the “promoter activity interaction Z-score” value was -0.0683 ± 0.075 (19.7 µg/ml, genetic background: wild type); 0.0187 ± 0.17 (19.7 µg/ml, genetic background: ΔmarA); -0.191 ± 0.093 (19.7 µg/ml, genetic background: Δrob); 0.0521 ± 0.092 (19.7 µg/ml, genetic background: ΔsoxS); -0.275 ± 0.28 (39.3 µg/ml, genetic background: wild type); -0.0815 ± 0.0053 (39.3 µg/ml, genetic background: ΔmarA). For the same compound, the “promoter activity interaction Z-score” value runs as follows: (39.3 µg/ml, genetic background: Δrob) -0.249 ± 0.035; (39.3 µg/ml, genetic background: ΔsoxS) -0.155 ± 0.11; (78.6 µg/ml, genetic background: wild type) -0.102 ± 0.22; (78.6 µg/ml, genetic background: ΔmarA) -0.0516 ± 0.038; (78.6 µg/ml, genetic background: Δrob) -0.252 ± 0.24; (78.6 µg/ml, genetic background: ΔsoxS) -0.3 ± 0.093. The “promoter activity interaction Z-score” value reads like this: (157.2 µg/ml, genetic background: wild type) -0.0485 ± 0.46; (157.2 µg/ml, genetic background: ΔmarA) 0.0739 ± 0.13; (157.2 µg/ml, genetic background: Δrob) -0.505 ± 0.15; (157.2 µg/ml, genetic background: ΔsoxS) -0.178 ± 0.15.
